From PubChem BioAssay AID2797 (The Scripps Research Institute Molecular Screening Center, 2010)
Hit rate of the full screen: of about 320,000 compounds, about 820 (0.26%) were called active. This excerpt belongs to a sample that is enriched for actives. Values without a mark were called inactive.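 How the source made its calls: active means activation above the mean activation of all tested compounds plus 3 SD, per screening run (cut at about 20% in these data); inactive means the rest.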

target: Vasopressin V1a receptor (Homo sapiens) (UniProt P37288); experiment: agonists of human V1a receptor, primary screen, counter-screen for OXTR agonist project, fluorescence, CHO-V1R cells (AID 2797); conditions: Fluo-8 calcium fluorescence, agonist mode, at 3 µM, stronger effect = higher value, 0% DMSO, 100% 3 nM vasopressin;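 further: signal is peak over basal fluorescence ratio across a 100 second FLIPR read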
Sequence (P37288 whole entry, looked up): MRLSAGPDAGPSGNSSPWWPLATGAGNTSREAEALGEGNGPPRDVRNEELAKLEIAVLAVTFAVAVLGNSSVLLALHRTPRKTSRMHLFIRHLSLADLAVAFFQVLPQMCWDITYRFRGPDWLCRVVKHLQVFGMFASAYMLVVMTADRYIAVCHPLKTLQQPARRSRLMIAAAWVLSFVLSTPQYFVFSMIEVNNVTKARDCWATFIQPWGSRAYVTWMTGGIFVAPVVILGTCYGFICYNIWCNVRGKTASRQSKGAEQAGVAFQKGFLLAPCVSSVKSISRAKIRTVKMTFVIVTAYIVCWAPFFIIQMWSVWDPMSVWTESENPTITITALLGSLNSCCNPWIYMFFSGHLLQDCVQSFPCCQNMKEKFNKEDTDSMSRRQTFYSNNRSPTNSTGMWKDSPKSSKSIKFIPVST

Row | SMILES | activation
1 | O=C(CCCN=C1NS(=O)(=O)c2ccccc21)OCC(=O)c1ccc(F)c(F)c1 | 22.6% (active)
2 | N#CC1(NC(=O)COC(=O)CCN=C2NS(=O)(=O)c3ccccc32)CCCCC1 | 0.74%
3 | CCN1CCN(C(=O)CN(C)S(=O)(=O)c2ccc3ccccc3c2)CC1 | 0.47%
4 | O=C(COc1ccc(Cl)cc1)NC(=S)Nc1ccccc1N1CCOCC1 | 3.48%
5 | CCN1CCN(c2sc(S(C)(=O)=O)nc2S(=O)(=O)c2ccc(Cl)cc2)CC1 | 0.09%
6 | Cc1ccccc1N/C(SCc1ccc(Cl)cc1)=C(/C#N)C(N)=O | -0.5%
7 | CCOC(=O)c1c(S(=O)(=O)Nc2ccc(CN3CCC(C)CC3)cc2)c(C)n(C)c1C | 0.65%
8 | CCN(CC)c1ccc(C(=O)Nn2c(C)nc3ccccc3c2=O)cc1 | 6.78%
9 | Fc1ccc(NC(=S)N2CCc3[nH]c4ccccc4c3C2)cc1 | 4.06%
10 | CCOc1ccc(C2NC(=S)NC3=C2CCc2ccccc23)cc1 (stereo not given) | 0.4%
11 | CC/C(=N\NC(=O)c1ccccc1Cl)c1ccc(Br)s1 | 0.56%
12 | CCNC(=S)NNC(=O)Cc1ccccc1 | -0.19%
13 | COc1ccccc1NC(=O)/C=C/C(N)=O | 0.73%
14 | CN(C)c1ccc(/C=C2\NC(=S)N(Cc3ccccc3)C2=O)cc1 | 70.8% (active)
15 | CCc1ccc(NC(=O)Cn2nnc(C(=O)NCc3ccc(OC)cc3)c2N)cc1 | 0.71%
16 | CCCN(CCC)CCCNC(=O)CNC(=O)c1nn(-c2ccc(OC)cc2)c(=O)c2ccccc12 | 2.99%
17 | COc1ccc(C(=O)NNC(=S)NC(=O)c2ccccc2)cc1 | 60% (active)
18 | CC1CCN(CC(O)COc2ccc(C(=O)c3ccccc3)cc2)CC1 (stereo not given) | 1.88%
19 | Cc1nn(C)cc1C(=O)c1ccccc1 | 0.77%
20 | COc1cccc(C(=O)Nc2cc3c(cc2Br)OCCCO3)c1 | -1.23%
21 | CC(=O)Nc1cccc(NC(=O)CSc2nccn2Cc2ccc(F)cc2)c1 | 3.25%
22 | CC(C)C(=O)Nc1cccc(NC(=S)NC(=O)C(c2ccccc2)c2ccccc2)c1 | 6.96%
23 | CCOC(=O)C1(C)NC(c2ccco2)C2C(=O)N(c3ccccc3)C(=O)C21 (stereo not given) | 3.3%
24 | CCSc1nc(C)c(CCOc2cccc(C)c2)c(=O)[nH]1 | -0.28%
25 | CC(C)CC1(C)NC(=O)N(CC(=O)Nc2ccc3c(c2)OCCO3)C1=O (stereo not given) | 1.53%

Row | SMILES | activation
26 | Cc1cccc(NC(=O)CN2CCCN(S(=O)(=O)c3ccc(Br)s3)CC2)c1 | 1.99%
27 | Cc1cc(NC(=O)CCN2CCN(Cc3ccccc3)CC2)ccc1Br | 26.5% (active)
28 | CCOC(=O)c1c(NC(=O)CSc2nnc(CNc3ccc(C)cc3C)o2)sc(C)c1C | 0.01%
29 | CCNC(=O)CC1C(=O)N(c2ccc(OC)cc2)C(=S)N1CCc1ccncc1 (stereo not given) | -0.58%
30 | COc1cccc2cc(C(N)=O)/c(=N\NC(=O)c3ccccc3)oc12 | 1.9%
31 | COc1ccc(C(=O)NC(=S)NC2CCCCC2)cc1 | -0.74%
32 | O=c1c2cc(Br)ccc2nc(-c2cccc(Cl)c2)n1O | 39% (active)
33 | CCCCC(=O)NNC(=S)NC(=O)C(c1ccccc1)c1ccccc1 | 73.7% (active)
34 | S=c1nccc(-c2cc(Cl)sc2Cl)[nH]1 | 0.23%
35 | CC(C)c1cc(NCc2ccccn2)n2c(nc3ccccc32)c1C#N | -0.18%
36 | Cc1ccc(C(=O)Nc2sc(Cc3ccc4c(c3)OCO4)c(C)c2C(N)=O)cc1 | -0.01%
37 | Cc1nc2c(ncn2-c2ccccc2)c(=O)n1NC(=O)CN1CCCC1 | 0.46%
38 | Cc1cc(C)cc(OCC(=O)NC(C)c2ccccc2)c1 (stereo not given) | -1.15%
39 | O=C(Nc1ccc(Cl)cc1)Nc1ccc(Oc2cccnc2)nc1 | 15.2%
40 | COc1ccc(Cc2nnc(SCC(=O)N(c3ccccc3)C(C)C)n(N)c2=O)cc1 | -1.17%
41 | CCCN(CC1COc2ccccc2O1)C(=S)Nc1ccc(C)cc1 (stereo not given) | -0.74%
42 | COc1ccc([C@H]2CC(=O)C=C(c3ccc(OC(F)(F)F)cc3)C2)cc1OC | 1.96%
43 | O=C(CN1C(=O)CCC1=O)Nc1ccc(S(=O)(=O)N2CCOCC2)cc1 | 0.29%
44 | Cc1ccc(O)c(-c2cc(C(=O)NCc3ccccc3)[nH]n2)c1 | 0.3%
45 | CCCCCCn1cc(C(=O)O)c(=O)c2cc(F)c(N3CCCCC3)cc21 | 1%
46 | Cc1ccc(CNC(=O)c2cccc3c2C(=O)c2ccc(N4CCC(C)CC4)cc2S3(=O)=O)cc1 | 49.5% (active)
47 | COc1ccc(F)cc1S(=O)(=O)N1CCCCC1 | 0.03%
48 | c1ccc(-c2cc3c(NCC4COc5ccccc5O4)ncnc3s2)cc1 (stereo not given) | 1.35%
49 | O=C(c1ccccc1)c1ccc(OCC(O)CN2CCCC2)cc1 (stereo not given) | 22.4% (active)
50 | Nc1ccc2nc3c(=O)[nH]c(=S)[nH]c3nc2c1 | 33.2% (active)
